Records with an inconclusive call do not appear. A call without a number means that no potency is given here. Calls of active or inactive are those of the source. Calls follow the shape of the dose curve; as a rule, active = well fitted inhibition curve with a large enough effect; inconclusive = small, poorly fitted or top-dose-only effect; inactive = flat fitted curve, though single readings scatter.

This test deals with Calcium and integrin-binding protein 1 (Homo sapiens) (UniProt Q99828). The experiment in a line: Primary qHTS for Identification of Calcium Integrin Binding Protein 1 (CIB1) Competitor (AID 1508620).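 Also: GST tagged CIB1 binding a fluorescein labelled alphaIIb integrin peptide tracer; top concentration of the series differs between compounds.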 The settings on record: CIB1-GST / FITC-alphaIIb peptide fluorescence polarization; series mostly up to 114 µM. An outline of the steps: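 Fluorescence polarization competition: CIB1-GST (1 uM final) preincubated with compound 15 min at room temperature, then FITC-labeled alphaIIb peptide (100 nM final) added for another 15 min. Polarization read at Ex 480/Em 540.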
Calcium and integrin-binding protein 1 (Homo sapiens), sequence (Q99828 whole entry, looked up): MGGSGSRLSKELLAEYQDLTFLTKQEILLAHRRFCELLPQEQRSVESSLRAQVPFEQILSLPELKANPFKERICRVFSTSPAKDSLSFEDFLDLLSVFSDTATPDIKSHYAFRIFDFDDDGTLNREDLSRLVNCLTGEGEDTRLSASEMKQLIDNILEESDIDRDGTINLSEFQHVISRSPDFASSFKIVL
As for `C[C@@H]1CN(Cc2ccccc2)C[C@H]1c1nc2c(cnn2C2CCOCC2)c(=O)[nH]1`, the Potency entry was “inactive”.

`Cc1cc2c(c(=O)[nH]1)OC(C(O)CC(C)C)O2` (configuration not stated): the Potency entry was “inactive”. The result for `COc1ccc2c(OC)c3ccoc3nc2c1OC` reads “inactive”. For the molecule `Cc1cc(C)cc(C(=O)NOCCCCCC(=O)NO)c1`, the Potency result was “inactive”. For `COc1ccc(C[C@H](N)C(=O)N[C@@H]2[C@H](O)[C@H](n3cnc4c(N(C)C)ncnc43)O[C@@H]2CO)cc1` the value was “inactive”.

In the case of `C/C1=C\[C@H]2OC(=O)[C@@H](C)[C@@H]2CC/C(C(=O)O)=C/CC1`, the Potency result is “inactive”. The result for `CC(=O)NCC(=O)N1C2CCC1c1cc(Nc3ncc(C(F)(F)F)c(NC4CCC4)n3)ccc12` (configuration not stated) reads “inactive”. Consider `C/C(=C\C=C\C(C)C1CCC2(C)C3CCC4C(C)(C)C(=O)CCC45CC35CCC12C)C(=O)O` (configuration not stated), for which the Potency entry was “inactive”. With `CC(Nc1ncnc2nc[nH]c12)c1cc2cccc(Cl)c2c(=O)n1-c1ccccc1` (configuration not stated), the Potency entry was “inactive”. For `CC1(C)CC[C@]2(C(=O)O)CC[C@]3(C)C(=CCC4[C@@]5(C)C[C@@H](O)[C@H](O)C(C)(C)C5CC[C@]43C)C2C1` (some centres not stated) the value was “inactive”.

As for `C=C[C@@]12COC(=O)C(=C)C1[C@@H](O)[C@H](C(=C)C(=O)OC)[C@@H](OC(=O)C(=C)CO)C2` (some centres not stated), the Potency entry was “inactive”. For `Cc1cc(Nc2ccc(NC(=O)c3ccc(Nc4ccnc5ccccc45)cc3)cc2)nc(N)n1` the value was “inactive”. For `NC1CCCCN(c2c(F)cc3c(=O)c(C(=O)O)cn(C4CC4)c3c2Cl)C1` (configuration not stated), the Potency entry is “inactive”.

Take `COc1nc2sc(C(=O)NC3CC3)c(N)c2c(C)c1Cl`: the Potency entry was “inactive”. The result for `C=C[C@@H]1[C@H](O[C@@H]2O[C@H](CO)[C@@H](O)[C@H](O)[C@H]2O)OC=C(C(=O)O)[C@H]1CCOC(=O)/C=C/c1ccc(O)c(O)c1` reads “inactive”; that for `CC1(O)CCCC2(C)C1CCC13CC(CO)C(CCC12)C3` (configuration not stated), “inactive”. The result for `C=C1C[C@]23C[C@H]1CC[C@H]2[C@]1(C)CCC[C@@](C)(C(=O)O)[C@H]1[C@@H]3C(=O)O` reads “inactive”; that for `CC(=O)O[C@H]1CC(C)(C)CC2[C@@]13[C@H](O)C[C@]1(C)[C@@]2(CCC2[C@@]4(C)CC[C@H](O[C@@H]5OC[C@H](O[C@@H]6O[C@H](CO)[C@@H](O)[C@H](O)[C@H]6O[C@@H]6OC[C@@H](O)[C@H](O)[C@H]6O)[C@H](O)[C@H]5O[C@@H]5O[C@H](CO)[C@@H](O)[C@H](O)[C@H]5O)C(C)(C)C4CC[C@]21C)O[C@@H]3O` (some centres not stated), “inactive”; that for `CC(C)c1ccc2c(c1)C(=O)CC1[C@@](C)(C(=O)O)CCC[C@]21C` (some centres not stated), “inactive”. In the case of `CC(C)S(=O)(=O)NC[C@H](C)c1ccc(NC(=O)c2cc(F)cc(F)c2)cc1`, the Potency entry was “inactive”. For `CC1CC2OC3(OC2C(C)(C)O)C1C1(C)CCC24CC25CCC(O[C@@H]2OC[C@@H](O)[C@H](O)[C@H]2O)C(C)(C)C5CC=C4C1(C)C3O` (some centres not stated) the value was “inactive”; for `CC1(C)CCCC2(C)C=C(C(=O)O)C(O)CC12` (configuration not stated), “inactive”; for `C[C@H](Oc1ccc(S(C)(=O)=O)cc1C(=O)N1CCN(c2ncc(C(F)(F)F)cc2F)CC1)C(F)(F)F`, “inactive”. In the case of `C=C1CCCC2(C)CC3(OC)OC(=O)C(C)=C3CC12` (configuration not stated), the Potency entry was “inactive”. The result for `COc1cc(-c2ncn(/C=C\C(=O)OC(C)C)n2)cc(C(F)(F)F)c1` reads “inactive”; that for `C=CC(C)(O)C(O)CC1C(C)(O)C(O)C(O)C2C(C)(C)CCCC21C` (configuration not stated), “inactive”. For `C=C(C(=O)O)C1CCC2(C)CCC(O)C(=C)C2C1` (configuration not stated) the value was “inactive”.
